In experiment [1] the target is Sphingosine kinase 1 (Homo sapiens) (UniProt Q9NYA1). Conditions: at 1 µM.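 Further: mean SPHK1 inhibition value reported from the GSK PKIS kinase panel screen.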
Experiment [2] has as its target T1, Sphingosine kinase 2 (Homo sapiens) (UniProt Q9NRA0).
T1 sequence (whole entry): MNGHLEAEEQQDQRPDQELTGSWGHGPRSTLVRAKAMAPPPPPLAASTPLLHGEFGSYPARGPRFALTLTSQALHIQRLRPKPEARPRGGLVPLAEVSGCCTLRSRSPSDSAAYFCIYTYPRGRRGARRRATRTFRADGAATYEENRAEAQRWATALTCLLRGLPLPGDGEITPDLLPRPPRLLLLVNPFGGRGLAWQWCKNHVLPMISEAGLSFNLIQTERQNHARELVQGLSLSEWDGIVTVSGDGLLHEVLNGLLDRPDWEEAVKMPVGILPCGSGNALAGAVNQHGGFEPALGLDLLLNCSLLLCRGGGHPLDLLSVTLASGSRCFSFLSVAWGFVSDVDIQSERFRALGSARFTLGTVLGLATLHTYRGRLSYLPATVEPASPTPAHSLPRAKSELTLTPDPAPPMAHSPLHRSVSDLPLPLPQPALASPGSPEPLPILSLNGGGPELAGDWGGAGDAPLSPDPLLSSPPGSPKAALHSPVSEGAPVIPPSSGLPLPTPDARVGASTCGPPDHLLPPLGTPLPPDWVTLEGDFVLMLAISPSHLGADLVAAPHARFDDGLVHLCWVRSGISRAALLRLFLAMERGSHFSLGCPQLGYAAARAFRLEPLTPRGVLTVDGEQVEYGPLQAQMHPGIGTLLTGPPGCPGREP
Conditions: at 0.1 µM.

Experiment [3] addresses T1, Sphingosine kinase 2 (Homo sapiens). The conditions noted are these: at 1 µM.
Experiment [4] deals with Casein kinase II subunit alpha (Homo sapiens) (UniProt P68400). Conditions: at 0.1 µM.
Chain of Casein kinase II subunit alpha (Homo sapiens) (P68400 whole entry, looked up): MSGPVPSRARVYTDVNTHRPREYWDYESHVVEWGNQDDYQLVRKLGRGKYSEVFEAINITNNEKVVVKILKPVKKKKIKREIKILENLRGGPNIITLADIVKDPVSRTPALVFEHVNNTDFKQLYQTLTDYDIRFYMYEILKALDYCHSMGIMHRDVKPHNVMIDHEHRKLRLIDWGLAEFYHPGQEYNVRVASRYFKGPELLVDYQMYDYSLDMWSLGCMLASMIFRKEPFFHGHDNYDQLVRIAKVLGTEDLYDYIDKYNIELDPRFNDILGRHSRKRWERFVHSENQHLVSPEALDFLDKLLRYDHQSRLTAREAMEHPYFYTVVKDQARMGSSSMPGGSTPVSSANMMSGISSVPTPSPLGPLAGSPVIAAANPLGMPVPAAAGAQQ
Experiment [5] shares this target. The conditions noted are these: at 1 µM.
Experiment [6] deals with T2, Inhibitor of nuclear factor kappa-B kinase subunit alpha (Homo sapiens) (UniProt O15111).
T2 sequence (whole entry): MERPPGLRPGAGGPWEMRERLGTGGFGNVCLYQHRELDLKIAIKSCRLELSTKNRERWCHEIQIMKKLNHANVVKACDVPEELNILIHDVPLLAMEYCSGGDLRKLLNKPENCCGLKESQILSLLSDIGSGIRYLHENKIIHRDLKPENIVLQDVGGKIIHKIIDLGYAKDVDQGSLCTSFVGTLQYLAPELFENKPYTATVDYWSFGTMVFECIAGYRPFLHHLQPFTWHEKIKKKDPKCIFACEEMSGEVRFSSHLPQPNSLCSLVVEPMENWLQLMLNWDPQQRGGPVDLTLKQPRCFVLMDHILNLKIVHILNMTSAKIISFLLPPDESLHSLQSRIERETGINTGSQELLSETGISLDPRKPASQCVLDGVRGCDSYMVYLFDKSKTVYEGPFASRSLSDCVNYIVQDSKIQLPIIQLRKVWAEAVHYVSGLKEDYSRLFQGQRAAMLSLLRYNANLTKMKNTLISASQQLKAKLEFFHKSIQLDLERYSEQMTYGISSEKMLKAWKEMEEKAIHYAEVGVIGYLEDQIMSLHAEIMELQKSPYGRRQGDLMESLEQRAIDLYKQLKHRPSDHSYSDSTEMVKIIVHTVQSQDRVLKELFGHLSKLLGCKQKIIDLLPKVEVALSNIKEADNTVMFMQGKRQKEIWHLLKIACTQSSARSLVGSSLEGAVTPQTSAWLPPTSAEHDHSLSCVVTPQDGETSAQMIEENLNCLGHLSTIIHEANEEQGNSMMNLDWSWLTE
Conditions: at 0.1 µM.

Experiment [7] has as its target T2, Inhibitor of nuclear factor kappa-B kinase subunit alpha (Homo sapiens). Conditions: at 1 µM.
Experiment [8] deals with T3, Inhibitor of nuclear factor kappa-B kinase subunit beta (Homo sapiens) (UniProt O14920).
T3 sequence (whole entry): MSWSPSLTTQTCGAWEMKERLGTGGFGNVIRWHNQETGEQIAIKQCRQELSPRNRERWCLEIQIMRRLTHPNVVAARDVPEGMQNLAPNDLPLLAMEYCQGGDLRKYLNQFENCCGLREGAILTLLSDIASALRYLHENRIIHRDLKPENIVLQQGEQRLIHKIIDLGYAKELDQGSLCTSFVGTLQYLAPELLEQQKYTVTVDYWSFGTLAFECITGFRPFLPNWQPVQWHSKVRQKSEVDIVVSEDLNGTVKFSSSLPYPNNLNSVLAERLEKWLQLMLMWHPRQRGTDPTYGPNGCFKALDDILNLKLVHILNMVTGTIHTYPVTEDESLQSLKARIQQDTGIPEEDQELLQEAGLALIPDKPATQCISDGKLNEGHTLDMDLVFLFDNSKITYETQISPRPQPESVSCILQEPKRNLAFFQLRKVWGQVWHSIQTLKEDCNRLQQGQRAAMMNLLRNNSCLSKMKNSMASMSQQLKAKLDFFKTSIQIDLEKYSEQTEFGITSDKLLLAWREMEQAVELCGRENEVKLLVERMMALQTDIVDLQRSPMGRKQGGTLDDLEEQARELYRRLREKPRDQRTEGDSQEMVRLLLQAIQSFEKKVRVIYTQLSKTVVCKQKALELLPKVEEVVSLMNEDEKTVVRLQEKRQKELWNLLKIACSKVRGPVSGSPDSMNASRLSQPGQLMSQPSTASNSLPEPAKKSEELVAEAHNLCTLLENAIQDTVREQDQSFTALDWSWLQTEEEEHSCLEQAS
The conditions noted are these: at 0.1 µM.

Experiment [9] has as its target T3, Inhibitor of nuclear factor kappa-B kinase subunit beta (Homo sapiens). The conditions noted are these: at 1 µM.
In experiment [10] the target is T4, Inhibitor of nuclear factor kappa-B kinase subunit epsilon (Homo sapiens) (UniProt Q14164).
T4 sequence (whole entry): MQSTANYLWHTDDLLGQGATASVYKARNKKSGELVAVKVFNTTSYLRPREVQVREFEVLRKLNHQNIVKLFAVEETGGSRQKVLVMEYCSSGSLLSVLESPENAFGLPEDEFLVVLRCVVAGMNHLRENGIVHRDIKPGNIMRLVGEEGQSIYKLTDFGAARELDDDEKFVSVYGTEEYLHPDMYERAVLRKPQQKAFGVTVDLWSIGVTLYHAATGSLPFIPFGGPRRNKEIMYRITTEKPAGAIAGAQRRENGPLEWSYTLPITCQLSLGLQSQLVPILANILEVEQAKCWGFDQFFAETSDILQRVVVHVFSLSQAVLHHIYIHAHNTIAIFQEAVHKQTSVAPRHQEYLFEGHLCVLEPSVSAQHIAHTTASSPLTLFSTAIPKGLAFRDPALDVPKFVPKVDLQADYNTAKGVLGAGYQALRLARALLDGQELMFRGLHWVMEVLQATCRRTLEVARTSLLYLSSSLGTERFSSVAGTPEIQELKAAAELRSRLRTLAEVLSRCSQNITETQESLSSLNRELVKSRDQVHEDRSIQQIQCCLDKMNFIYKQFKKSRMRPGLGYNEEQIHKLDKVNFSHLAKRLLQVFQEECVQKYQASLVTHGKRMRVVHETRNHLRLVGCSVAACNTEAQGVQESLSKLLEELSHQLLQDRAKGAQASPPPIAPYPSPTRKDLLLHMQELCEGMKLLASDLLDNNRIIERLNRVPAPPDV
Conditions: at 0.1 µM.

Experiment [11] has as its target T4, Inhibitor of nuclear factor kappa-B kinase subunit epsilon (Homo sapiens). Conditions: at 1 µM.
In experiment [12] the target is T5, Serine/threonine-protein kinase Nek1 (Homo sapiens) (UniProt Q96PY6).
T5 sequence (whole entry): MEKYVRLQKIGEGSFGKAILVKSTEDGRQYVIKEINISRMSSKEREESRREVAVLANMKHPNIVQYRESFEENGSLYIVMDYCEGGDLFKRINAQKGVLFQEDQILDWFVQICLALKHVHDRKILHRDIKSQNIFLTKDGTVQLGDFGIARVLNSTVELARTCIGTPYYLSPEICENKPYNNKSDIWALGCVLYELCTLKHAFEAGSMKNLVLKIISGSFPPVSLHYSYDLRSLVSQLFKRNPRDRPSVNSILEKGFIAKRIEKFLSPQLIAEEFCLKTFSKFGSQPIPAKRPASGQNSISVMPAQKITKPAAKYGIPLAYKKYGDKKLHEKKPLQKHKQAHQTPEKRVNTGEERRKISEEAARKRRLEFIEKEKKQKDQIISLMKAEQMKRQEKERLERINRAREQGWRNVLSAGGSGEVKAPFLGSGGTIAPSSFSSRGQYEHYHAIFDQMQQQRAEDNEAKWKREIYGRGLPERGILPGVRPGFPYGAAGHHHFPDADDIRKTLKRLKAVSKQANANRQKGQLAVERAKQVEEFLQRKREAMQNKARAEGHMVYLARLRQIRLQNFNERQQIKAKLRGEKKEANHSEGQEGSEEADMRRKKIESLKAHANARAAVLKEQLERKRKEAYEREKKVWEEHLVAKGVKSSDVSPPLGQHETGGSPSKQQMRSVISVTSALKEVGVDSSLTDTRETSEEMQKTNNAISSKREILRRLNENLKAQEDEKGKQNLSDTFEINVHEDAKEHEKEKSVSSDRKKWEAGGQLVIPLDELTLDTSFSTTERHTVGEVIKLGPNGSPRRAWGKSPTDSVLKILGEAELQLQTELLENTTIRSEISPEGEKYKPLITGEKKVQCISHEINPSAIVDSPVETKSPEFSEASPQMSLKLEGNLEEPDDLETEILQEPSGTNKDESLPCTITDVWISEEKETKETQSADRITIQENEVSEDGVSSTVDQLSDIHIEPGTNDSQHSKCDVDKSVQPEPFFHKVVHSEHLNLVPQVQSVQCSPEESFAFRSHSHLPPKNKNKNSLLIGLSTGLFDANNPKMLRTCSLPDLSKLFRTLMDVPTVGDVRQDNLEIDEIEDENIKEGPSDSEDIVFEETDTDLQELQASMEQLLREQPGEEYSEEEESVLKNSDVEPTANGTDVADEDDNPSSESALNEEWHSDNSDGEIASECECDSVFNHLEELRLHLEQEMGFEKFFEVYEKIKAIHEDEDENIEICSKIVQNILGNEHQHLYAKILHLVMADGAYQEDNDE
Conditions: at 0.1 µM.

Experiment [13] deals with T5, Serine/threonine-protein kinase Nek1 (Homo sapiens). Conditions: at 1 µM.
For experiment [14], the target named is T6, Serine/threonine-protein kinase Nek2 (Homo sapiens) (UniProt P51955).
T6 sequence (whole entry): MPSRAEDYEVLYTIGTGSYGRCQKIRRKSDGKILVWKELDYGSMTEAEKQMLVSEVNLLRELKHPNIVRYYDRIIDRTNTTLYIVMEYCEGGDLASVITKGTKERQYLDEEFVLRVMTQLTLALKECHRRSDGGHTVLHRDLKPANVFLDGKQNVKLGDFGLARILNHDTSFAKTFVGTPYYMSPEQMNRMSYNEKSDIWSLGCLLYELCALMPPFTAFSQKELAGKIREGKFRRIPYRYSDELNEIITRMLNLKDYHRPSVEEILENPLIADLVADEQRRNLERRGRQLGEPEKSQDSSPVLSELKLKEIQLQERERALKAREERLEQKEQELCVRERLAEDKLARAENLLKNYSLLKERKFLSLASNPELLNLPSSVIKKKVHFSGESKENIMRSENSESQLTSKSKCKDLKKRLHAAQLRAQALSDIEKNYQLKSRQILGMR
Conditions: at 0.1 µM.

Experiment [15] deals with T6, Serine/threonine-protein kinase Nek2 (Homo sapiens). Conditions: at 1 µM.
The target of experiment [16] is Serine/threonine-protein kinase Nek6 (Homo sapiens) (UniProt Q9HC98). Conditions: at 0.1 µM.
Chain of Serine/threonine-protein kinase Nek6 (Homo sapiens) (Q9HC98 whole entry): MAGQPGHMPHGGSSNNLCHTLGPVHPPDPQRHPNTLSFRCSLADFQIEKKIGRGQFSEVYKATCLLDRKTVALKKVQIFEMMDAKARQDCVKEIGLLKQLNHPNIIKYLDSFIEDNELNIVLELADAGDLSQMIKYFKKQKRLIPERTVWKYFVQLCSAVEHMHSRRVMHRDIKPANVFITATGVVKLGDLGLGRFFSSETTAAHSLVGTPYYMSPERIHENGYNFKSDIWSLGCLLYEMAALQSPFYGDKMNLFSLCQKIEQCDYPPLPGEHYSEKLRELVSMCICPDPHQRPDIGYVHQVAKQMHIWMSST
For experiment [17] the target is unchanged. Conditions: at 1 µM.
Experiment [18] deals with Serine/threonine-protein kinase Nek7 (Homo sapiens) (UniProt Q8TDX7). Conditions: at 0.1 µM.
Chain of Serine/threonine-protein kinase Nek7 (Homo sapiens) (Q8TDX7 whole entry, looked up): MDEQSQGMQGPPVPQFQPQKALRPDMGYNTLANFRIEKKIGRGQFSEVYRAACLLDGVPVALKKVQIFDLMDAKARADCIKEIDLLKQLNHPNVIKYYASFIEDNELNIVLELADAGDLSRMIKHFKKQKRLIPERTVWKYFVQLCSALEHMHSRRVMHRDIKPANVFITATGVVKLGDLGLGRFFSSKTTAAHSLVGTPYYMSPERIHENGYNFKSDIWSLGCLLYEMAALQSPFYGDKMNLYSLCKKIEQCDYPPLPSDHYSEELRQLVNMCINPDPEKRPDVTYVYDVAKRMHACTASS
Experiment [19] shares this target. Conditions: at 1 µM.
In experiment [20] the target is T7, Serine/threonine-protein kinase Nek9 (Homo sapiens) (UniProt Q8TD19).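 Further: reported value is the mean percent inhibition of NEK9.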
T7 sequence (whole entry): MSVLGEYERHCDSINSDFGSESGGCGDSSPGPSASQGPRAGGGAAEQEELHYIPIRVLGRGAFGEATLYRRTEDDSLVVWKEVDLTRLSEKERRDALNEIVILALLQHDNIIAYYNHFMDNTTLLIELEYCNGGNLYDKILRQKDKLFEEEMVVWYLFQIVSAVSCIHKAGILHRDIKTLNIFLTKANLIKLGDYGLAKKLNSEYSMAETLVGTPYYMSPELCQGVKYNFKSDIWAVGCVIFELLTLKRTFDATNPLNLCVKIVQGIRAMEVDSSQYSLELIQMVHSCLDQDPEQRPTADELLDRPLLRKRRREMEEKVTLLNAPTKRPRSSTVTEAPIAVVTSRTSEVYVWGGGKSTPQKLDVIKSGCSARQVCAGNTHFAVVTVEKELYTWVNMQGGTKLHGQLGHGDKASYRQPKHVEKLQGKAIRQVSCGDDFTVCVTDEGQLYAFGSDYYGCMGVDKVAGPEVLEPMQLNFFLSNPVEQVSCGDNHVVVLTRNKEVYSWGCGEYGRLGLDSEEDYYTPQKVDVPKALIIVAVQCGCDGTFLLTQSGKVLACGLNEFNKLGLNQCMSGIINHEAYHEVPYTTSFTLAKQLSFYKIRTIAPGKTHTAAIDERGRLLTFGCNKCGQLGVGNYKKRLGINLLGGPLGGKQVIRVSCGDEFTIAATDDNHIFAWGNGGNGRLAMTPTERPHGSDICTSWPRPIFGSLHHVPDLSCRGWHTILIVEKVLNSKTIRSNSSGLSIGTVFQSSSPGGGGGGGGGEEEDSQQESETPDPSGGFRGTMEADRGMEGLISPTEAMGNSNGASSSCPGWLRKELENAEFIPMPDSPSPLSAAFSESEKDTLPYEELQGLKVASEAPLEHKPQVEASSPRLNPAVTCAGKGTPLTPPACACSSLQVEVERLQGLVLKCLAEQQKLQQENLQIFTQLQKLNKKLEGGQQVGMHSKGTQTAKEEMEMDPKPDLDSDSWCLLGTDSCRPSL
Conditions: at 0.1 µM.

Structures are written as SMILES.

Chain of Sphingosine kinase 1 (Homo sapiens) (Q9NYA1 whole entry): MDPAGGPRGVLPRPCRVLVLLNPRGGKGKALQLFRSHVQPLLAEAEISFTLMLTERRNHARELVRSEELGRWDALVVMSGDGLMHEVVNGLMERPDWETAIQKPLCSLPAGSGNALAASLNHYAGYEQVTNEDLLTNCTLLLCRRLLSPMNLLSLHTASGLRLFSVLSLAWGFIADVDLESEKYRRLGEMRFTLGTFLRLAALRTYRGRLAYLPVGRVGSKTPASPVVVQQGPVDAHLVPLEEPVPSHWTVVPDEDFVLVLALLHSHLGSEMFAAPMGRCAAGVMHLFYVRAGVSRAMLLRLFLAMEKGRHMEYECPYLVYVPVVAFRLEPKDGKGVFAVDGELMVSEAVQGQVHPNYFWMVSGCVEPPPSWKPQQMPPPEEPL

As to `COc1cc(Nc2nccc(Nc3ccc4c(C)n[nH]c4c3)n2)cc(OC)c1OC`, the inhibition is 1.98% in [1]; -1.28% in experiment [2]; 0.88% in experiment [3]; 0.37% in experiment [4]; 0.29% in experiment [5]; 2.2% in [6]. Besides, the inhibition in [7] is -0.92%; in experiment [8], 3.27%; in [9], 17%; in experiment [10], 0.88%; in [11], 12.9%; in [12] it was 1.89%. The inhibition in experiment [13] is 7.77%; in [14], 0.97%; in experiment [15], 0.41%; in [16], -1.67%; in experiment [17] it was -0.68%; in experiment [18] it was 3.64%. For the same molecule, the inhibition in experiment [19] is 2.17%; in experiment [20] it was 0.16%.

The record behind these values is ChEMBL document CHEMBL1961873, “Compounds: GSK PKIS; Assays: Nanosyn kinase panel” (2012).
